The text below walks through data of PubChem BioAssay.

The target in assay [1] is Tumor necrosis factor receptor superfamily member 10B (Homo sapiens) (UniProt O14763). The assay is described as follows: viability loss of caspase-8 NB7 cells with TRAIL – with/without TRAIL, luminescence panel, confirmation (AID 651596). The settings on record: NB7 neuroblastoma + caspase-8, TRAIL sensitization, NB7 Caspase-8, with TRAIL, mean of runs, at 10 µM, stronger effect = higher value.

Assay in assay [2]: as above
The settings on record: NB7 neuroblastoma + caspase-8, without TRAIL, NB7 Caspase-8, without TRAIL, mean of runs, at 10 µM.

Chain of Tumor necrosis factor receptor superfamily member 10B (Homo sapiens) (O14763 whole entry, looked up): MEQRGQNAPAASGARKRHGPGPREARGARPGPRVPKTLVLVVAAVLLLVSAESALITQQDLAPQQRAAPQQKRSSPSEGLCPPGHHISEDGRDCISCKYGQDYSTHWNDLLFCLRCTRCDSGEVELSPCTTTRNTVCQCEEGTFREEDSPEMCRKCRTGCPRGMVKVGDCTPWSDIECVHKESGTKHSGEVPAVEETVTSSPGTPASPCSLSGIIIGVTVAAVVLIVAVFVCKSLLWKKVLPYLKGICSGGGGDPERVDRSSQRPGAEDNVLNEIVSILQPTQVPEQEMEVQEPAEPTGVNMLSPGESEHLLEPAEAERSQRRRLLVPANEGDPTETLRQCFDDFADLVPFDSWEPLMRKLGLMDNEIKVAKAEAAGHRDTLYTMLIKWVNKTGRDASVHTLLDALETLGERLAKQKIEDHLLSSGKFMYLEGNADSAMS

Consider `Cc1ccc(Cn2ncc(Cl)c(Cl)c2=O)cc1`, for which the activity came out at 97.2% in assay [1] and 99.3% in assay [2].

Take `CCN1CCC(O)(/C=C/c2ccc(C(C)C)cc2)C(C(=O)/C=C/c2ccc(C(C)C)cc2)C1` (stereo not given): the activity in assay [1] stood at 87.8%; in assay [2], 82.8%.

`CSc1nnc(NC(=O)c2nc(S(=O)(=O)Cc3ccccc3)ncc2Cl)s1`: the activity worked out at 83.6% in assay [1] and 77.9% in assay [2].

Regarding `Cc1ccsc1C(=O)Nc1nc2ccccc2[nH]1`, the activity in assay [1] was determined as 82%; in assay [2], 85.7%.

With `O=C(CSc1nnc(-c2ccc(Br)cc2)o1)Nc1cccc(C(=O)O)c1`, the activity worked out at 60.1% in assay [1] and 68.1% in assay [2].

`Cc1c(P(=S)(c2ccccc2)c2ccccc2)[n+]2ccccc2n1C/C=C/c1ccccc1`: the activity in assay [1] came out at 83.3%; in assay [2] it was 56.9%.

In the case of `Cn1c(N/N=C/c2cc3ccccc3nc2Cl)nc2ccccc21`, the activity in assay [1] worked out at 92.3%; in assay [2] it was 94%.

As for `Clc1ccc(-c2nnc(SCc3ccon3)o2)c(Cl)c1`, the values for the activity in assay [1] and in assay [2] were 51.8% and 58.7%, respectively.

With `Cc1ccc2sc(NC(=O)CSc3nc(C)cc(C)c3C#N)nc2c1`, the activity came to 71.5% in assay [1] and 57.3% in assay [2].

Regarding `O=C(Nc1cccnc1Cl)c1ccc2c(Cl)c3c(nc2c1)CCC3`, the results for the activity in assay [1] and in assay [2] were 78.5% and 78.4%, respectively.

For the compound `CCCOc1ccc(-c2nnc(-c3ccco3)o2)cc1`, the values for the activity in assay [1] and in assay [2] were 53.5% and 50.9%, respectively.

As to `CCC(C)c1ccc(O)c(/C=N/O)c1` (stereo not given), the activity in assay [1] came to 38%; in assay [2], 56.6%.

As to `O=C(Nc1nc2ccccc2[nH]1)C12CC3CC(CC(C3)C1)C2`, the figures for the activity in assay [1] and in assay [2] were 66.2% and 65.7%, respectively.

On to `O=C(Nc1ccccn1)c1onc2c1CCCC2`, for which the activity in assay [1] came to 78.8%; in assay [2], 78.2%.

On to `Cc1cccc(NC(=O)c2ccc3c(Cl)c4c(nc3c2)CCCC4)n1`, for which the activity in assay [1] came out at 77.1%; in assay [2] it was 80%.

On to `COc1ccc(/C=N/Nc2nnc(Cc3ccccc3)c(=O)[nH]2)cc1OC`, for which the activity in assay [1] stood at 60.6%; in assay [2] it was 59.2%.

As to `CC1(C)N=C(N)N=C(N)N1c1cccc(CC(=O)Nc2ccccc2)c1`, the values for the activity in assay [1] and in assay [2] were 77.8% and 85.3%, respectively.

As to `CC(=O)n1cc(N(C(=O)CCl)c2ccc(Cl)cc2)c2ccccc21`, the activity in assay [1] came out at 98.5%; in assay [2] it was 98.9%.

As to `CCS(=O)(=O)c1ncc(Cl)c(C(=O)Nc2ccc(S(=O)(=O)N3CCC(C)CC3)cc2)n1`, the activity is 95.2% in assay [1] and 98.8% in assay [2].

In the case of `Cc1cccc(NC(=S)NNC(=O)c2ccc3c(c2)OCO3)c1`, the activity in assay [1] is 39.1%; in assay [2], 49.8%.

With `N=c1oc2cc(O)ccc2cc1C(=O)Nc1ccc(Cl)cc1`, the activity in assay [1] came to 34.3%; in assay [2] it was 39.3%.

Take `Nc1ccc(C(=O)NN2C(=O)[C@H](Cl)C2c2ccc(Cl)cc2)cc1` (stereo not given in full): the results for the activity in assay [1] and in assay [2] were 99.3% and 99.5%, respectively.

On to `Cc1cccc(-c2noc(-c3ccc4c(c3)OCO4)n2)c1`, for which the activity in assay [1] came out at 64.6%; in assay [2], 60.1%.

On to `C=C1C(=O)C23CCC4C(C)(C(=O)OC)CCCC4(C)C2CCC1(O)C3` (stereo not given), for which the activity in assay [1] amounted to 95.6%; in assay [2], 98.7%.

In the case of `O=C1[C@H]2[C@@H](/C=C/c3ccccc3)N3C(=O)CN(CC4CC4)C(=O)[C@@]3(Cc3ccccc3)[C@H]2C(=O)N1c1ccccc1`, the activity is 73.9% in assay [1] and 97.8% in assay [2].

In the case of `O=C(CCl)Nc1ccc(-c2ccccc2)cc1`, the activity in assay [1] is 99.3%; in assay [2], 99.7%.

`Cc1ccc(NC(=O)c2ccc3c(c2)OCCO3)nc1`: the values for the activity in assay [1] and in assay [2] were 76.8% and 77.2%, respectively.

On to `O=[N+]([O-])c1ccc(/C=C/c2ccc3ccccc3n2)cc1`, for which the results for the activity in assay [1] and in assay [2] were 70.2% and 68.5%, respectively.

For the compound `CC(OC(=O)c1cc(O)c2ccccc2c1O)C(=O)Nc1ccc(C(N)=O)cc1` (stereo not given), the values for the activity in assay [1] and in assay [2] were 49.5% and 49.2%, respectively.

Regarding `O=C(Nc1nsc(-c2ccccc2)n1)c1cccs1`, the results for the activity in assay [1] and in assay [2] were 56.6% and 56%, respectively.

Regarding `COC(=O)CSc1nc2cc(OC)ccc2cc1C#N`, the activity in assay [1] turned out to be 75.6%; in assay [2], 70%.

For the compound `Cc1cccc(-n2ncc3c(NC(C)C)ncnc32)c1`, the activity in assay [1] turned out to be 63.2%; in assay [2], 64.7%.

Turning to `Cc1ccccc1/C(N)=N/OC(=O)/C=C/c1ccccc1`, the results for the activity in assay [1] and in assay [2] were 98.7% and 97.3%, respectively.

For `O=C(CSc1nnc(-c2csc3c2CCCC3)o1)Nc1ccccc1`, the activity in assay [1] amounted to 76.4%; in assay [2], 76.5%.

Take `Cc1cc(C)c2sc(N(CCCN(C)C)C(=O)c3ccc(S(=O)(=O)N4CCc5ccccc5C4)cc3)nc2c1`: the activity in assay [1] was 93.1%; in assay [2] it was 93.8%.

Take `O=C(COc1ccccc1)Nc1cccc(-c2ccc(N3CCOCC3)nn2)c1`: the activity worked out at 72.7% in assay [1] and 77.8% in assay [2].

On to `CCOCc1nc(N)nc(N)c1-c1cccc(Cl)c1`, for which the activity in assay [1] amounted to 46.8%; in assay [2] it was 61.9%.

In the case of `COc1ccc(/C(N)=N/OC(=O)c2ccc(OC)c([N+](=O)[O-])c2)cc1OC`, the activity in assay [1] was 92.1%; in assay [2], 84.7%.

Turning to `Cc1onc(C(=O)N2CCN(C(c3ccccc3)c3ccccc3)CC2)c1[N+](=O)[O-]`, the activity stood at 99.8% in assay [1] and 97% in assay [2].

Take `CCOC(=O)c1nn(-c2ccc3c(c2)OCCO3)cc1O`: the activity in assay [1] stood at 60%; in assay [2], 57%.

As for `CN(NC(=O)c1ccc(Cl)cc1)c1nc(-c2ccccc2)nnc1C(F)(F)F`, the activity came to 61.9% in assay [1] and 57.8% in assay [2].

With `C=C(C)CSc1nnc2n(C)c(=O)c3c4c(sc3n12)CCC4`, the values for the activity in assay [1] and in assay [2] were 61.6% and 63.9%, respectively.

In the case of `CCOC(=O)N1CCN(C(=O)CSCC(=O)Nc2nc(-c3ccc(-c4ccccc4)cc3)cs2)CC1`, the activity in assay [1] was determined as 66.9%; in assay [2], 68%.

For `O=C(CCN1C(=O)NC2(CCCC2)C1=O)Nc1ccc(-c2nc3ccccc3s2)cc1`, the activity in assay [1] is 52.2%; in assay [2] it was 44.5%.

Take `CC(C)COCc1ccc(O)c2ncccc12`: the activity turned out to be 38.6% in assay [1] and 32.1% in assay [2].

For `COc1cccc(-c2nnc(Nc3nc4c(F)cccc4s3)o2)c1`, the activity in assay [1] amounted to 81.2%; in assay [2] it was 84.2%.

As to `O=S(=O)(Nc1nc2ccccc2nc1N1CCc2ccccc2C1)c1ccc(Br)cc1`, the activity in assay [1] is 55.5%; in assay [2] it was 66.2%.

On to `COc1ccc(-c2cn3cc(C)ccc3n2)cc1OC`, for which the figures for the activity in assay [1] and in assay [2] were 74.7% and 77%, respectively.

Consider `CSc1nc2ccc(NC(=O)c3ccccn3)cc2s1`, for which the activity in assay [1] worked out at 83.2%; in assay [2] it was 80%.

For the compound `CCOc1ccc(-n2c(SCC(N)=O)nc3c([nH]c4ccccc43)c2=O)cc1`, the activity was 59.4% in assay [1] and 56.5% in assay [2].

On to `CCCc1cc(C(=O)N/N=C/c2ccc(CC)s2)c2ccccc2n1`, for which the activity in assay [1] was found to be 68.8%; in assay [2] it was 56.9%.

Turning to `O=C(N/N=C/c1ccc2ncccc2c1)c1ccco1`, the activity in assay [1] was 75.7%; in assay [2], 70.7%.

For `O=C(Nc1ccc(F)cc1)c1nc(S(=O)(=O)Cc2ccccc2)ncc1Cl`, the activity in assay [1] amounted to 57%; in assay [2], 94.9%.

Take `Cc1ccc(NC(=O)c2ccccc2)s1`: the activity in assay [1] stood at 40.7%; in assay [2] it was 32%.

Turning to `CC(C)(C)OC(=O)NCc1ccc(NC(=O)c2nc[nH]c2C(=O)NCCCCNC(=O)c2[nH]cnc2C(=O)Nc2ccc(CNC(=O)OC(C)(C)C)cc2)cc1`, the activity in assay [1] turned out to be 95.1%; in assay [2], 96.2%.

On to `Cc1ccnc(NC(=O)c2sc3ccccc3c2Cl)c1`, for which the activity worked out at 91.6% in assay [1] and 90.8% in assay [2].

For the compound `O=C(/C=C/c1cccs1)N1CCc2ccccc21`, the activity amounted to 59.8% in assay [1] and 55.5% in assay [2].

Regarding `COc1ccc(Cn2c(SCc3ccccc3C)nc3cc(OC)c(OC)cc3c2=N)cc1`, the activity was 72.7% in assay [1] and 90.9% in assay [2].

On to `Cc1ccccc1-c1nnc(SCC(=O)Nc2cccnc2Cl)o1`, for which the activity worked out at 68.8% in assay [1] and 61% in assay [2].

Take `Cc1ccn2cc(-c3cccc(NC(=O)CCC(=O)O)c3)nc2c1`: the activity in assay [1] was determined as 70.5%; in assay [2], 60.1%.

Take `CCCNC(=O)c1ccc(-c2nc3ccccc3s2)s1`: the activity in assay [1] is 87.8%; in assay [2] it was 83.5%.

As for `CCCCCc1cc(=O)oc2c(C(CCN3CCCC3)c3cc(OC)c(OC)c(OC)c3)c(OC)cc(OC)c12` (stereo not given), the results for the activity in assay [1] and in assay [2] were 28.4% and 69.4%, respectively.

Take `Cc1ccc(C2=NN(C(=O)CCl)C(c3ccco3)C2)o1` (stereo not given): the activity in assay [1] is 98.5%; in assay [2], 98.2%.

On to `c1ccc(-c2cnc(-c3ccccc3)nn2)cc1`, for which the activity in assay [1] was 64.9%; in assay [2] it was 68.4%.

As to `Cc1cc(C)n2nc(C(=O)Nc3ccc4c(c3)OCCO4)nc2n1`, the results for the activity in assay [1] and in assay [2] were 45% and 47.2%, respectively.

Take `Cn1cnc([N+](=O)[O-])c1Sc1nc(N)nc2c1ncn2C1CC(O)C(CO)O1` (stereo not given): the activity in assay [1] is 68.8%; in assay [2], 65.6%.

Regarding `CCOc1ccc(N=Cc2c(C)[nH]n(-c3nc4ccccc4[nH]3)c2=O)cc1`, the activity stood at 87.4% in assay [1] and 86.2% in assay [2].

`O=C(NNc1nc(=O)c2cccnc2s1)c1ccccc1O`: the activity in assay [1] worked out at 45.7%; in assay [2], 43.9%.

As to `Cc1ccccc1NC(=O)Cc1nc(COC(=O)c2ccc(S(C)(=O)=O)c([N+](=O)[O-])c2)cs1`, the activity in assay [1] is 80.5%; in assay [2], 93.9%.

Take `N/C(Cc1ccc(Cl)cc1)=N\OC(=O)c1cccc2ccccc12`: the activity amounted to 99% in assay [1] and 97.5% in assay [2].

On to `CCC1CCCCN1c1ccc([N+](=O)[O-])cc1/C=N/NC(=O)Cn1c2ccccc2c(=O)c2ccccc21` (stereo not given), for which the values for the activity in assay [1] and in assay [2] were 60.3% and 66.7%, respectively.

For `Fc1ccc(-c2nnc(-c3ccc(Cl)cc3Cl)o2)cc1`, the activity in assay [1] is 85.4%; in assay [2], 84.5%.

`O=C(CCl)N=c1sccn1Cc1ccc(Cl)cc1Cl`: the activity in assay [1] was determined as 99.3%; in assay [2], 99.2%.

With `COC(=O)c1ccc(-c2nc3cc(N)ccc3o2)cc1`, the activity in assay [1] turned out to be 61.9%; in assay [2] it was 44.6%.

On to `CCCCN(C)C(=O)c1ccc(Nc2nc(C(N)Cc3ccc(C(F)(F)F)cc3)cs2)nc1` (stereo not given), for which the figures for the activity in assay [1] and in assay [2] were 56.9% and 90.2%, respectively.
